Screens deposited in PubChem BioAssay by National Center for Advancing Translational Sciences (NCATS).
MCF10A rereplic: induces DNA re-replication in MCF 10a normal breast cells; MCF 10A DNA re-replication, Hoechst nuclear intensity, 48 h; Potency, µM (top dose mostly 46.1 µM), without a hit: at the top dose activity, positive = re-replication, usual class: activators; hit rate 2.9% among 350,000; AID 624296; further: % of control where 0% means no effect; nearly all actives have a fitted effect of over 50% in size
HT1080 IDH1KD tx: toxicity to HT-1080 IDH1 knockdown cells (counter line); HT-1080 IDH1 knockdown viability, ATP luminescence, 48 h; Potency, µM (titrated, usually from 46.1 µM), for the others: at the highest dose activity, negative = toxicity, hits mostly cytotoxic; hit rate 2% among 360,000; AID 686971;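 further: 0% = DMSO wells and -100% = cell-free medium wells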
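Knockdown cells (IDH1KD HT-1080) received compounds 2 h after plating at 750 cells/well and were kept 48 h at 37 °C in 5% FBS RPMI. A CellTiter-Glo luminescence read gave % activity for curve fitting.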
KB-V1 MDR tox: kills drug-selected multidrug resistant KB-V1 cells | KB-V1 MDR cells viability, CellTiter-Glo, 72 h | AID 1347076 | hit rate 3.4% among 400,000 | Potency, µM (doses to about 46.1 µM), usual class: cytotoxic; further: on the % scale 0 is the no-effect control and ±100 the full control effect; nearly all actives have a fitted effect of over 60% in size
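KB-V1 cells (P-gp-expressing MDR subline of KB-3-1) in phenol-red-free DMEM with 10% FBS were exposed to library compounds over a concentration series for 72 h at 37 degrees C. Viability read by CellTiter-Glo luminescence; concentration-effect curves fitted after normalization.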
KB-3-1 tox: kills parental KB-3-1 adenocarcinoma cells; Potency, µM (series often up to 46.1 µM), hits mostly cytotoxic; AID 1347075; hit rate 1.4% among 400,000; KB-3-1 viability, CellTiter-Glo ATP luminescence, 72 h; further: on the % scale 0 is the no-effect control and ±100 the full control effect; nearly all actives have a fitted effect of over 60% in size
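Multi-concentration cytotoxicity screen in KB-3-1 cells grown in DMEM lacking phenol red with 10% FBS. After 72 h at 37 °C with compound, ATP-dependent luminescence was recorded.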
SW480 rereplic: inducers of DNA re-replication in SW480 colon cancer cells | SW480 DNA re-replication, Hoechst DNA content imaging, 48 h | Potency, µM (top dose mostly 46.1 µM), for the others: at the top dose re-replication activation, usual class: activators | hit rate 1.8% among 340,000 | AID 624297; further: % of control where 0% means no effect; nearly all actives have a fitted effect of over 55% in size
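Image-based DNA-content assay: after two days of treatment, nuclei were labelled with the DNA dye Hoechst and imaged, and hits were compounds raising the count of nuclei showing high fluorescence intensity.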
HT1080-NT tox: kills 2HG-producing HT-1080-NT fibrosarcoma cells. HT-1080-NT fibrosarcoma viability, CellTiter-Glo ATP luminescence, 48 h. Potency, µM (highest dose often 46.1 µM), inactives show top-dose activity, negative = less viability, most hits filed as cytotoxic. hit rate 1.6% among 360,000. AID 686970;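 further: NT is the 2HG producing partner of a matched IDH1 knockdown line; 0% = DMSO-treated cells and -100% = media-only wells without cells; nearly all actives have a fitted effect of over 55% in size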
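HT-1080-NT; 750 cells/well; 5% FBS RPMI; 48 h compound, 37 degrees C; CellTiter-Glo luminescence; curve fitting and curve-class assignment.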
* marks the source's active call; other numbers are inactive results; i = inactive; ? = inconclusive; · = not tested or not shown; ! = a repeat was not active; [ ] = dose if it differs, or a comment. In the library only some 7.9% were active in any assay of this set; here they are far more common. The call rests on the fitted dose curve; in most records, active means well fitted curve in the direction sought with a large enough effect; inconclusive means small, poorly fitted or top-dose-only effect, or another doubt; inactive means no such curve, though single readings can be large; an effect the other way counts as inactive or inconclusive. Potency means the concentration at half of the fitted maximal effect.

SMILES	MCF10A rereplic	HT1080 IDH1KD tx	KB-V1 MDR tox	KB-3-1 tox	SW480 rereplic	HT1080-NT tox
C=CCn1c(SCC(=O)Nc2ccc(-c3nc4ccc(C)cc4s3)cc2)nnc1-c1ccccc1	4.1µM*	?	?	i	10µM*	-1%
COc1ccc(CCNC(=O)c2cc(S(=O)(=O)N3CCCCC3)ccc2Cl)cc1	?	0%	i	i	18µM*	0%
CCN1C(=O)c2cccc3c(S(=O)(=O)NCc4ccccc4)ccc1c23	16µM*	-4%	i	i	?	-6%[9.24 µM]
Cc1csc(NC(=O)Cc2nn(C)c(=O)c3ccccc23)n1	-9%	-11%	16µM*	?	1%	-8%
CN1CCc2c(sc3nc(SCC(N)=O)n(-c4ccc(Cl)cc4)c(=O)c23)C1	16µM*	0%	i	i	?	-1%
NC(Cc1ccc(F)cc1)c1csc(Nc2ccc(C(=O)NCCCO)cn2)n1 (stereo unspecified)	·	-18%	i	i	·	-16%
CCCN1C(=O)c2cc(C(=O)NCc3ccc(OC)cc3)ccc2C1O (stereo unspecified)	0%	-2%	?	i	2%	10%
COc1ccccc1NNC(=O)c1cc(C(C)(C)C)nn1Cc1ccccc1	17%	-10%	?	i	10%	-2%
CN1/C(=C/C2CC(=O)N(c3cccc4ccccc34)C2=O)C(C)(C)c2ccccc21 (stereo unspecified)	?	14%	i	i	18µM*	3%
COc1cccc(NC(=O)CSc2nc3ccccc3c(=O)n2Cc2cccs2)c1	9%	-1%	5.2µM*	i	5%	10%
O=C(Nc1ccc(Cc2ccncc2)cc1)c1cccc([N+](=O)[O-])c1	10%	-15%	?	i	-1%	0%
Cc1ccc(C(=O)Nc2ccc(N3CCN(S(C)(=O)=O)CC3)cc2)cc1C	?	-9%	i	i	16µM*	-4%
c1ccc(N(c2ccccc2)c2nc(-n3ccnc3)nc(-n3ccnc3)n2)cc1	20µM*	?	?	i	14%	-16%
COc1ccc(-c2csc3ncnc(N4CCN(c5ccccc5OC)CC4)c23)cc1	?	-7%	?	?	5%	-18%
CCOc1ccccc1NC(=O)CN(c1ccc(OC)cc1)S(=O)(=O)c1c(C)noc1C	6.5µM*	5.2µM*	2.6µM*	5.8µM*	5.8µM*	5.2µM*
CC(C)Cn1c2c(c(=O)[nH]c1=O)C(C(F)(F)F)(C(F)(F)F)N=C(CCC1CCCCC1)N2	16µM*	?	?	i	2%	?
COc1cccc2[nH]c3c(N4CCC(C(N)=O)CC4)ncnc3c12	-11%	12%	i	i	-3%	5%
Cc1ccc(S(=O)(=O)Cc2ccc(C(=O)NCc3ccc4c(c3)OCO4)o2)cc1	13%	10%	9.2µM*	i	-6%	11%
CC(C)=NNc1ncnc2nc[nH]c12	-2%	?	7.3µM*	?	2%	-27%
O=C(Nc1cccc(Cl)c1)c1c(NC(=O)C(F)(F)F)sc2c1CCCC2	·	·	12µM*	?	·	·
Cc1ccc(NC(=O)c2ccc(CN3CC(=O)N4CCCCC4C3=O)cc2)c(C)c1 (stereo unspecified)	7%	8%	i	i	-11%	0%
CCCC(=O)Nc1cccc2c1CCCC2	13%	-2%	i	i	3%	-2%
Cc1nn(Cc2c(Cl)cccc2Cl)c(C)c1NC(=O)c1cc(C(C)C)on1	?	23µM*	?	?	8%	?
